# Data taken from the supplement of paper PMC8728848.
# Shown is part of a subset that was picked to be rich in the strongest signals.
# B1: GST-Gap1 (Streptococcus parasanguinis), A1C3L5 (protein)
# chain: MFYFVPSWYNGQRQWYYDTPWWFRVKNRMTFDDSVNQVKMFLQGQEEIGLMILNYQPQLRYFLHKQNIFGIYYWSFFDDIQNITRSYTKIIHLKDLNWPEGCEFLYSPFAVVVRLKGEIFAIVNYAEDGNLHSVSFQKNGKVTKDYIFDDRGFLSSILYYDIDERPLYQDYLNINGVWQVREFLKKENDPTPILMINDFSDQTFSKKYYNGWEELIKERLAIFQNNHVENEDVFVLASDTQHNQLVSSIFKEHRKIYSFFGNRFNLENLGQDRISINDATFLVVDTEKNEELLRKTCENLVFKSIPIVRLSPFDSRLRLGHSQTVKEQIIYFHIDNIELDELYSVIAIILELMTLHLDIELRIVTFRQDFQLDLLKTWIIDFIKTNHFEDLLFKQISEGENEIEDEGEIELSRIAMECFTNENQIIKCLDTARLVIDLGIEPDLYTQIASISAGIPQINRVSSDYVIHQKNGLVISDISKLSSAIEFYFDGLFNWNEALIYAVRKMSDYTSGKILKQWKGMLKKK
# Assays:
# Assay in all cases: glycan array binding signal (z-score within array); higher = stronger binding
# Conditions in all cases: glycan notation: IUPAC condensed, linker removed
# [1] = target: Fuc(a1-2)Gal(b1-3)GlcNAc(b1-3)Gal(b1-4)Glc
# Method in brief: (§1)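 Glycan array data were curated from 3228 arrays in the Consortium for Functional Glycomics database and kept only where the protein sequence was available. Glycan names were converted to IUPAC-condensed notation, and columns mapping to the same glycan were averaged. The binding signal is a within-array Z-score, averaged across arrays of the same protein sequence at different concentrations or buffers and across linkers. Negative Z-scores can be read as non-binding.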
# [2] = target: Fuc(a1-2)Gal(b1-3)GlcNAc(b1-3)[Gal(b1-4)GlcNAc(b1-6)]Gal(b1-4)Glc
# Method in brief: as §1
# [3] = target: Fuc(a1-2)Gal(b1-3)[Fuc(a1-4)]GlcNAc(b1-2)Man(a1-3)[Fuc(a1-2)Gal(b1-3)[Fuc(a1-4)]GlcNAc(b1-2)Man(a1-3)]Man(b1-4)GlcNAc(b1-4)GlcNAc
# Method in brief: as §1
# [4] = target: Fuc(a1-2)Gal(b1-4)GlcNAc(b1-3)Gal(b1-4)GlcNAc
# Method in brief: as §1
# [5] = target: Fuc(a1-2)Gal(b1-4)[Fuc(a1-3)]GlcNAc(b1-3)GalNAc
# Method in brief: as §1
# Fuc(a1-2)Gal6S(b1-4)Glc = target: Fuc(a1-2)Gal6S(b1-4)Glc
# Method in brief: as §1
# [6] = target: Fuc(a1-2)Gal6S(b1-4)Glc6S
# Method in brief: as §1
# [7] = target: Fuc(a1-2)[Gal(a1-3)]Gal(b1-3)GlcNAc
# Method in brief: as §1
# [8] = target: Fuc(a1-2)[GalNAc(a1-3)]Gal(b1-4)[Fuc(a1-3)]GlcNAc(b1-3)GalNAc
# Method in brief: as §1
# [9] = target: Fuc(a1-3)[GalNAc(b1-4)]GlcNAc
# Method in brief: as §1
# Gal(b1-3)Gal(b1-4)GlcNAc = target: Gal(b1-3)Gal(b1-4)GlcNAc
# Method in brief: as §1
# [10] = target: Gal(b1-3)Gal(b1-4)GlcNAc(b1-2)Man(a1-3)[Gal(b1-3)Gal(b1-4)GlcNAc(b1-2)Man(a1-6)]Man(b1-4)GlcNAc(b1-4)GlcNAc
# Method in brief: as §1
# [11] = target: Gal(b1-3)GlcNAc(a1-6)Gal(b1-4)GlcNAc
# Method in brief: as §1
# [12] = target: Gal(b1-3)GlcNAc(b1-3)Gal(b1-4)GlcNAc(b1-2)[Gal(b1-3)GlcNAc(b1-3)Gal(b1-4)GlcNAc(b1-6)]Man(a1-6)[Gal(b1-3)GlcNAc(b1-3)Gal(b1-4)GlcNAc(b1-2)Man(a1-3)]Man(b1-4)GlcNAc(b1-4)[Fuc(a1-6)]GlcNAc
# Method in brief: as §1
# [13] = target: Gal(b1-3)GlcNAc(b1-3)Gal(b1-4)GlcNAc(b1-3)Gal(b1-4)GlcNAc(b1-2)[Gal(b1-3)GlcNAc(b1-3)Gal(b1-4)GlcNAc(b1-3)Gal(b1-4)GlcNAc(b1-6)]Man(a1-6)[Gal(b1-3)GlcNAc(b1-3)Gal(b1-4)GlcNAc(b1-3)Gal(b1-4)GlcNAc(b1-2)Man(a1-3)]Man(b1-4)GlcNAc(b1-4)[Fuc(a1-6)]GlcNAc
# Method in brief: as §1
# [14] = target: Gal(b1-3)GlcNAc(b1-6)GalNAc
# Method in brief: as §1
# [15] = target: Gal(b1-3)[GlcNAc(b1-6)]GalNAc
# Method in brief: as §1
# [16] = target: Gal(b1-3)[Neu5Ac(a2-6)]GalNAc
# Method in brief: as §1
# [17] = target: Gal(b1-3)[Neu5Ac(b2-6)]GalNAc
# Method in brief: as §1
# [18] = target: Gal(b1-4)GlcNAc(b1-2)[Gal(b1-4)GlcNAc(b1-4)]Man(a1-3)[Gal(b1-4)GlcNAc(b1-2)[Gal(b1-4)GlcNAc(b1-6)]Man(a1-6)]Man(b1-4)GlcNAc(b1-4)GlcNAc
# Method in brief: as §1
# [19] = target: Gal(b1-4)GlcNAc(b1-2)[Gal(b1-4)GlcNAc(b1-4)]Man(a1-3)[GlcNAc(b1-4)][Gal(b1-4)GlcNAc(b1-2)Man(a1-6)]Man(b1-4)GlcNAc(b1-4)GlcNAc
# Method in brief: as §1
# [20] = target: Gal(b1-4)GlcNAc(b1-3)Gal(b1-4)GlcNAc(b1-2)Man(a1-3)[Gal(b1-4)GlcNAc(b1-3)Gal(b1-4)GlcNAc(b1-2)Man(a1-6)]Man(b1-4)GlcNAc(b1-4)GlcNAc
# Method in brief: as §1
# [21] = target: Gal(b1-4)GlcNAc(b1-3)Gal(b1-4)GlcNAc(b1-2)Man(a1-3)[Gal(b1-4)GlcNAc(b1-3)Gal(b1-4)GlcNAc(b1-2)Man(a1-6)]Man(b1-4)GlcNAc(b1-4)[Fuc(a1-6)]GlcNAc
# Method in brief: as §1
# [22] = target: Gal(b1-4)GlcNAc(b1-3)Gal(b1-4)GlcNAc(b1-2)[Gal(b1-4)GlcNAc(b1-3)Gal(b1-4)GlcNAc(b1-6)]Man(a1-6)[Gal(b1-4)GlcNAc(b1-3)Gal(b1-4)GlcNAc(b1-2)Man(a1-3)]Man(b1-4)GlcNAc(b1-4)[Fuc(a1-6)]GlcNAc
# Method in brief: as §1
# [23] = target: Gal(b1-4)GlcNAc(b1-3)Gal(b1-4)GlcNAc(b1-3)GalNAc
# Method in brief: as §1
# [24] = target: Gal(b1-4)GlcNAc(b1-6)[Gal(b1-3)]GalNAc
# Method in brief: as §1
binder,measurement,setting,value
B1,glycan array binding signal (z-score),[1],-0.291
same,glycan array binding signal (z-score),[2],0.111
same,glycan array binding signal (z-score),[3],0.383
same,glycan array binding signal (z-score),[4],-0.608
same,glycan array binding signal (z-score),[5],1.32
same,glycan array binding signal (z-score),Fuc(a1-2)Gal6S(b1-4)Glc,-0.647
same,glycan array binding signal (z-score),[6],-0.485
same,glycan array binding signal (z-score),[7],0.152
same,glycan array binding signal (z-score),[8],0.024
same,glycan array binding signal (z-score),[9],0.035
same,glycan array binding signal (z-score),Gal(b1-3)Gal(b1-4)GlcNAc,0.416
same,glycan array binding signal (z-score),[10],13.5
same,glycan array binding signal (z-score),[11],-0.654
same,glycan array binding signal (z-score),[12],2.25
same,glycan array binding signal (z-score),[13],3.43
same,glycan array binding signal (z-score),[14],0.494
same,glycan array binding signal (z-score),[15],-0.334
same,glycan array binding signal (z-score),[16],0.3
same,glycan array binding signal (z-score),[17],-0.046
same,glycan array binding signal (z-score),[18],-0.809
same,glycan array binding signal (z-score),[19],0.833
same,glycan array binding signal (z-score),[20],4.81
same,glycan array binding signal (z-score),[21],1.2
same,glycan array binding signal (z-score),[22],2.87
same,glycan array binding signal (z-score),[23],2.15
same,glycan array binding signal (z-score),[24],0.095
